The list is not random: actives were taken first. Their share in the collection is about 11%.
BAZ2B inh: blocks human BAZ2B. 360,000 tested, 4.4% active. AID 504333. Potency, µM (series often up to 114 µM), actives largely listed as inhibitors. Q9UIF8. AlphaScreen BAZ2B-H3K14Ac peptide displacement; further: nearly all actives have a fitted effect of over 60% in size
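BAZ2B (50 nM) with biotin-H3(5-23)K14Ac peptide (50 nM) in PBS pH 7.4, 0.01% Tween-20, preformed 30 min, then compound 30 min at room temperature; top concentration 110uM. AlphaScreen streptavidin donor/nickel chelate acceptor beads (10 ug/mL final), 20 min dark, signal read.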
JMJD2A Tudor inh: JMJD2A Tudor domain (human) inhibition. O75164. AlphaScreen JMJD2A-Tudor / H3K4me3 peptide binding. Potency, µM (highest dose often 114 µM), usual class: inhibitors. 390,000 tested, 4.4% active; further: nearly all actives have a fitted effect of over 50% in size
G9a inh: blocks human histone lysine methyltransferase G9a | Potency, µM (doses to about 102 µM), usual class: inhibitors | 350,000 tested, 8.8% active | G9a H3K9 monomethylation, AlphaScreen, 2 h; further: nearly all actives have a fitted effect of over 75% in size
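Using a bead-based AlphaScreen, monomethylated H3K9 product from 2 h room-temperature reactions (G9a 20 nM, peptide 500 nM, SAM 20 uM) was detected with 0.5 ug/mL rabbit anti-H3K9me1 antibody.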
HP1b chromo inh: HP1-beta chromodomain-methylated histone interaction inhibition. AlphaScreen HP1-beta / biotin-H3K9me3 peptide binding. Potency, µM (series often up to 114 µM), actives largely listed as inhibitors. 390,000 tested, 0.56% active; further: nearly all actives have a fitted effect of over 70% in size
Target sequence (P83916 whole entry, looked up): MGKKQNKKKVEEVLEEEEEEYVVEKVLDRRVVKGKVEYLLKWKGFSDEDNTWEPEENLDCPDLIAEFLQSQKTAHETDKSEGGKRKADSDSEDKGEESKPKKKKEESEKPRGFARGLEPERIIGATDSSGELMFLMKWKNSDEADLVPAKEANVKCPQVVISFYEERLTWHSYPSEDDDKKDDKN
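Compound inhibition of the preformed complex between 50 nM HP1-beta and 50 nM biotinylated H3K9me3 peptide was read by AlphaScreen. Buffer was PBS pH 7.4 with 0.01% Tween-20. Incubations ran 30 min at room temperature, with 10 ug/mL donor/acceptor beads.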
L3MBTL1 block: L3MBTL1 (human) inhibition; Potency, µM (titrated, usually from 57.1 µM), hits mostly inhibitors; AlphaScreen L3MBTL1–H3K9me1 peptide binding; Q9Y468; 230,000 tested, 0.66% active; further: nearly all actives have a fitted effect of over 60% in size
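First, the protein-peptide complex forms for 30 min at room temperature (L3MBTL1 50 nM, biotinylated H3K9me1 peptide 75 nM). Next, compounds are pin-transferred and incubated 30 min. Finally, AlphaScreen beads are added and read after 30 min.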
PI5P4K alpha inh: inhibitors of human PI5P4K alpha; P48426; PI5P4Kalpha enzyme, ADP-Glo luminescence, 60 min; active compounds read low; max response, %; 330,000 tested, 1.2% active; AID 652105; active means max response of -50% or lower; inconclusive means between -30% and -50%; inactive means -30% or higher; further: value at the top dose of about 77 µM
Target sequence (P48426 whole entry, looked up): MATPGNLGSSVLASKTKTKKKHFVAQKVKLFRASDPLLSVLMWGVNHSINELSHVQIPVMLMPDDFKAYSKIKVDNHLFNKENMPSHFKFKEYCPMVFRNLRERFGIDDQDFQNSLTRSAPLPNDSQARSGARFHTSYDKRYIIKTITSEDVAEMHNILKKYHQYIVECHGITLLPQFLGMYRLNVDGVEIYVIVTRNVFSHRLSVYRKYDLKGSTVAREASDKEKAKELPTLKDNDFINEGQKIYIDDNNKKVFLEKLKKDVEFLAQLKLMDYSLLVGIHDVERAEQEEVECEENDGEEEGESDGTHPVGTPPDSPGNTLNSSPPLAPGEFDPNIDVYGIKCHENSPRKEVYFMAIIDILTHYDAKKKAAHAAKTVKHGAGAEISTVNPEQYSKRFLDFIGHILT
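PI5P4Kalpha ADP-Glo assay; 5 microM ATP final; 60 min RT reaction; HEPES pH 7.4/EGTA/CHAPS, 5% DMSO; controls lacking substrate or enzyme; luminescent end-point.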
ADP-Glo counter: ADP-Glo luciferase interference, PI5P4K counter-screen. 1,100 tested, under 10 active. ADP-Glo detection counter-screen, luciferase luminescence, no enzyme. AID 743285. shares compounds with PI5P4K alpha inh. Potency, µM (doses to about 76.9 µM), hits mostly inhibitors
Each line names hits and unclear results; the compound was inactive in the other large screens (follow-up assays come after a bar, where shown). Unless noted, the call rests on the fitted dose curve; in most records, active means well fitted curve in the direction sought with a large enough effect; inconclusive means small, poorly fitted or top-dose-only effect, or another doubt; inactive means no such curve, though single readings can be large; an effect the other way counts as inactive or inconclusive.

Cc1noc(C)c1C(=O)Nc1ccc(-n2ccc(C(F)(F)F)n2)cc1	PI5P4K alpha inh inconclusive (no result: L3MBTL1 block) | ADP-Glo counter inactive
CCOc1ccccc1CNC(=O)CN1C(=O)C2CCCCN2c2ccc(C(=O)N(C)C)cc21 (centres undefined)	none (no result: L3MBTL1 block, PI5P4K alpha inh)
Cc1ccc(NC(=O)c2cc(NC(=O)c3ccccc3C(=O)O)ccc2N2CCCCC2)cc1	BAZ2B inh inconclusive, G9a inh 14µM, L3MBTL1 block inconclusive, PI5P4K alpha inh -52 | ADP-Glo counter inactive
COc1cc2c(cc1OC)C1O[C@](CCCCN3C(=O)c4ccccc4C3=O)(C2)OC2=C1C(=O)OC1(CCCCC1)C2	none (no result: JMJD2A Tudor inh, G9a inh, HP1b chromo inh, L3MBTL1 block, PI5P4K alpha inh)
CCC(Sc1nnc(-c2ccc(OC)c(OC)c2)c(-c2ccc(OC)c(OC)c2)n1)C(=O)NC1CCCC1 (centres undefined)	BAZ2B inh inconclusive (no result: L3MBTL1 block, PI5P4K alpha inh)
O=C(OCc1nnc(-c2ccccc2)o1)c1ccc2ccccc2n1	PI5P4K alpha inh -66 | ADP-Glo counter inactive
CCCCC(=O)N(Cc1ccc2c(c1)OCO2)Cc1nc2ccccc2c(=O)[nH]1	JMJD2A Tudor inh 32µM, PI5P4K alpha inh -53 | ADP-Glo counter inactive
CC(C)NC(=O)c1ccc2c3n(nc2c1)-c1ccccc1CO3	PI5P4K alpha inh -52 (no result: L3MBTL1 block) | ADP-Glo counter inconclusive
COc1ccc(CCNC(=O)CCn2c(=O)c3ccccc3n(CC(=O)Nc3ccc(C)cc3C)c2=O)cc1OC	none (no result: L3MBTL1 block, PI5P4K alpha inh)
Cc1cc(Br)cn2c(Cc3ccsc3)c(-c3ccco3)nc12	PI5P4K alpha inh -90 (no result: BAZ2B inh, JMJD2A Tudor inh, G9a inh, HP1b chromo inh, L3MBTL1 block) | ADP-Glo counter inactive
COc1cccc(NC(=O)Cn2cc(S(=O)(=O)Cc3ccccc3F)c3ccccc32)c1	none (no result: L3MBTL1 block, PI5P4K alpha inh)
CCCCCn1c(=O)[nH]c2cc(C(=O)NCc3ccc(OC)cc3)ccc2c1=O	none (no result: L3MBTL1 block, PI5P4K alpha inh)
COc1ccccc1Cc1c(-c2ccco2)nc2ccc(C)cn12	none (no result: BAZ2B inh, JMJD2A Tudor inh, G9a inh, HP1b chromo inh, L3MBTL1 block)
Cc1nnc(NC(=O)c2ccc3c(c2)OCO3)s1	none
CCCCNC(=O)c1onc(CSc2ccc(OC)cc2)c1C(=O)O	G9a inh inconclusive, PI5P4K alpha inh -50 | ADP-Glo counter inactive
Cc1ccc2c(COC(=O)c3n[nH]c4ccccc34)cc(=O)oc2c1	G9a inh inconclusive
CCCOC(=O)c1c(NC(=O)C2c3ccccc3Oc3ccccc32)sc2c1CCC(C)C2 (centres undefined)	none (no result: L3MBTL1 block, PI5P4K alpha inh)
COc1ccccc1CN1CCNC(=O)C1CC(=O)NCC1CCOCC1 (centres undefined)	none (no result: L3MBTL1 block)
O=C(/C=C/c1ccc(Br)cc1)NCCCn1ccnc1	none (no result: G9a inh)
COc1ccc(NC(=O)CCCc2nnc3n(CCC(C)C)c(=O)c4sccc4n23)cc1Cl	none (no result: L3MBTL1 block, PI5P4K alpha inh)
CC(=O)NC(c1cccs1)c1cc([N+](=O)[O-])c2cccnc2c1O (centres undefined)	BAZ2B inh 4µM, JMJD2A Tudor inh 35µM, G9a inh 7.9µM, L3MBTL1 block 10µM, PI5P4K alpha inh -73 | ADP-Glo counter inactive
COc1ccc(N(CC(=O)N2CCCCCC2)S(=O)(=O)c2ccccc2[N+](=O)[O-])c(OC)c1	none (no result: L3MBTL1 block)
COc1ccc(C(=O)NC(CCSC)C(=O)N2CCCCCC2)cc1 (centres undefined)	PI5P4K alpha inh -76 (no result: L3MBTL1 block) | ADP-Glo counter inactive
CCOC(=O)c1cnc(SCc2nc(N)nc(Nc3ccc(F)cc3)n2)nc1N	G9a inh inconclusive (no result: PI5P4K alpha inh)
CN/S(=N/S(=O)(=O)c1ccccc1)c1ccc(C)cc1 (centres undefined)	none
COc1ccccc1Cc1c(-c2ccco2)nc2c(C)cc(Br)cn12	PI5P4K alpha inh -78 (no result: BAZ2B inh, JMJD2A Tudor inh, G9a inh, HP1b chromo inh, L3MBTL1 block) | ADP-Glo counter inactive
O=C(OCc1nnc(-c2ccccc2)o1)c1ccc(S(=O)(=O)NCc2ccco2)cc1	BAZ2B inh 79µM, JMJD2A Tudor inh 79µM, HP1b chromo inh inconclusive, PI5P4K alpha inh -54 | ADP-Glo counter inactive
O=C(NCCc1ccccc1)c1ccc2c(c1)nc1n2CCOC1	none (no result: L3MBTL1 block, PI5P4K alpha inh)
COc1ccc(Cc2c(-c3ccco3)nc3ccc(Br)cn23)c(C)c1	PI5P4K alpha inh -60 (no result: BAZ2B inh, JMJD2A Tudor inh, G9a inh, HP1b chromo inh, L3MBTL1 block) | ADP-Glo counter inactive
N#Cc1c(-c2ccc(Cl)cc2Cl)nc2n(c1=O)CCS2	PI5P4K alpha inh -54 (no result: L3MBTL1 block) | ADP-Glo counter inactive
CC(C)NC(=O)c1onc(CSc2ccccc2F)c1C(=O)O	JMJD2A Tudor inh inconclusive, PI5P4K alpha inh -66 | ADP-Glo counter inactive

Screening data (PubChem BioAssay)
